LMNA splice mod: LMNA splicing modulation; HeLa LMNA splicing GFP/RFP minigene ratio, 48 h; Potency, µM (highest dose often 46.1 µM), for inactives: top-dose ratio change, negative = inhibition, usual class: inhibitors; 0.01% of 200,000 active; AID 1487; active = well fitted inhibition curve with a large enough effect in the signal ratio, with a control signal flat, not every such curve was filed as active; inconclusive = small, poorly fitted or top-dose-only effect, or effect the other way, or a change in a side signal; the % refers to the signal ratio; also: potency is read from the fitted curve at half-maximal effect
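S3 HeLa cells stably expressing lamin A-EGFP splicing minigene plus DsRed2, 600 cells/well, 48 h compound exposure at 37C. Laser-scanning cytometry; analysed as GFP (500-530 nm)/RFP (575-640 nm) total intensity ratio; 0.5% DMSO vehicle.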
ALDH1A1 block: blocks purified human ALDH1A1 activity; AID 1030; Purified ALDH1A1, NADH fluorescence, propionaldehyde substrate; Potency, µM (highest dose often 75.3 µM), for inactives: top-dose activity, negative = inhibition, most hits filed as inhibitors; 7.3% of 220,000 active;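 also: potency is read from the fitted curve at half-maximal effect; plate controls were no enzyme wells and a reference inhibitor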
Target sequence (P00352 whole entry, looked up): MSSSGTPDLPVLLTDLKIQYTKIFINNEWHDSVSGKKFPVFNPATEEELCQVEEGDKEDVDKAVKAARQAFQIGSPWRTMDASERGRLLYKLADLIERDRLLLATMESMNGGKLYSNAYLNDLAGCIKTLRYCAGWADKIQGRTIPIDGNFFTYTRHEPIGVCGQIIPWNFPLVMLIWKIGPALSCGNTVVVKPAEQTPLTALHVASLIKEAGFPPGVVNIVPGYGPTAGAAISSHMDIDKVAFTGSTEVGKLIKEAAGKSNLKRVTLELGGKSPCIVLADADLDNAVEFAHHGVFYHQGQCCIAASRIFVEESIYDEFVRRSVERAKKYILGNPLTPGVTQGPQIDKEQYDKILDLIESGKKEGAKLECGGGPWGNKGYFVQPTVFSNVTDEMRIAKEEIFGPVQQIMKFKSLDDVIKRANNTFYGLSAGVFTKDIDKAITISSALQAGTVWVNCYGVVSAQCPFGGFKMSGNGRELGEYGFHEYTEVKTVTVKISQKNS
Luc counter: Kinase-Glo luciferase inhibition (counter-screen). Q27757. Kinase-Glo luciferase, ATP luminescence, 8 min. Potency, µM (doses to about 38.3 µM), for inactives: top-dose activity change, negative = inhibition, usual class: inhibitors. 0.28% of 200,000 active. AID 1379; active = well fitted inhibition curve with a large enough effect; inconclusive = small, poorly fitted or top-dose-only effect; also: potency is read from the fitted curve at half-maximal effect; nearly all actives have a fitted effect of over 60% in size
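Recombinant Kinase-Glo luciferase, 10 uM ATP (linear range), luciferin; imidazole pH 7.2 / KCl / MgCl2 / Tween / BSA buffer; 8 min RT; luminescence.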
HPGD block: HPGD (human) dehydrogenase inhibition; Potency, µM, for inactives: top-dose activity change, negative = inhibition, usual class: inhibitors; 4.3% of 150,000 active; purified HPGD, NADH fluorescence kinetic, PGE2 substrate; also: potency is read from the fitted curve at half-maximal effect
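20 nM HPGD preincubated 15 min at room temperature with compound in 50 mM Tris-HCl pH 8, 0.01% Tween 20. Started with 1 mM NAD+ and 30 uM prostaglandin E2; NADH fluorescence (360/450 nm) read 5 times over 30-s intervals, last minus first.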
PNC assembly inh: inhibitors of perinucleolar compartment assembly. AID 2417. activity change (PNC), negative = inhibition, % at 10 µM. PC3M PTB-GFP, PNC prevalence imaging, 16 h; hits give low values. 3.1% of 140,000 active;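 active = readout at or below -70, meaning at least 70% loss of cells showing the perinucleolar compartment, a nuclear body marking cancer cells; inconclusive = readout between -30 and a set limit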;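 also: plate controls were DMSO wells for no effect and camptothecin positive control wells for full effect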
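Compounds are pinned in duplicate onto adhered PC3M cells stably expressing GFP-tagged PTB and incubated 16 h at 37 C. Cells are then fixed, nuclei stained with Hoechst, and PNC-positive cells counted.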
The depositor's hits bear a star; ! = repeats disagree; [ ] = remark or other dose. Hits are enriched below; roughly 10% of the tested compounds scored in any of these assays. Unless noted, calls follow the shape of the dose curve; as a rule, active = well fitted inhibition curve with a large enough effect (not every such curve was filed as active); inconclusive = small, poorly fitted or top-dose-only effect, or another doubt; inactive = no such curve, though single readings can be large or run the other way. Unless noted, % is scaled to controls: 0 for no effect and ±100 for the full control effect.

How did CCCOC(=O)c1c(NC(=O)C2C3C=CC(C3)C2C(=O)O)sc2c1CCC(C)C2 (stereo not given) do in these assays?
ALDH1A1 block: 10µM*; Luc counter: -1%

What do the screens show for `COc1ccccc1CNC(=O)Cc1ccc(Br)cc1`?
LMNA splice mod: -14%; ALDH1A1 block: inconclusive; Luc counter: 0%; HPGD block: -26%; PNC assembly inh: -21

How did O=C1S/C(=C\c2ccc(N3CCOCC3)o2)C(=O)N1c1ccccc1 do in these assays?
ALDH1A1 block: 0.89µM*; Luc counter: -4%

Results for COc1ccc(C(=O)NCc2nnc(SCC(=O)N3CCc4ccccc43)n2CCc2ccccc2)cc1 ?
LMNA splice mod: -4%; ALDH1A1 block: 0.63µM*; Luc counter: 1%; HPGD block: -7%; PNC assembly inh: 9

What do the screens show for `COC1=CC(=O)C(O)=C/C1=C\C=C\c1ccccc1`?
LMNA splice mod: inconclusive; ALDH1A1 block: 13µM*; Luc counter: -4%; HPGD block: 11µM*

Results for Cc1ccc(-n2c(Cl)c(Cl)nc(Cl)c2=O)cc1 ?
LMNA splice mod: inconclusive; ALDH1A1 block: 0.63µM*; Luc counter: -2%; HPGD block: 2.5µM*; PNC assembly inh: inconclusive

Results for CC(C)(C)n1nnnc1C(c1ccc(C(F)(F)F)cc1)N(Cc1ccc(F)cc1)Cc1ccco1 (stereo not given) ?
LMNA splice mod: inconclusive; ALDH1A1 block: 3%; Luc counter: 1%; HPGD block: -10%; PNC assembly inh: -119*

Results for C=C(C)CSc1nc2ccccc2[nH]1 ?
LMNA splice mod: 4%; ALDH1A1 block: 3%; Luc counter: -14%; HPGD block: inconclusive; PNC assembly inh: 32

What do the screens show for `CC(=O)Nc1ccc(C(=O)Nc2ccc(S(=O)(=O)N3CCCC3)cc2)cc1`?
LMNA splice mod: 17%; ALDH1A1 block: inconclusive; Luc counter: 2%; HPGD block: -9%; PNC assembly inh: inconclusive

How did CC1CCCC(C)N1C(=O)CSc1nnnn1Cc1ccccc1 (stereo not given) do in these assays?
LMNA splice mod: 6%; ALDH1A1 block: -10%; Luc counter: 0%; HPGD block: -5%; PNC assembly inh: 31

What do the screens show for `COc1ccc(Cn2ccnc2CO)cc1[N+](=O)[O-]`?
ALDH1A1 block: 6.3µM*; Luc counter: -2%

What do the screens show for `Nc1ncnc2c1c(-c1ccc(Oc3ccccc3)cc1)cn2C1CCCC1`?
LMNA splice mod: inconclusive; ALDH1A1 block: inconclusive; Luc counter: -2%; HPGD block: inconclusive

What do the screens show for `Cc1ccc(/C=N/n2c(-c3ccco3)n[nH]c2=S)s1`?
LMNA splice mod: -12%; ALDH1A1 block: 11µM*; Luc counter: 2%; HPGD block: 13µM*; PNC assembly inh: -113*

How did O=C(N/N=C/C=C/c1ccco1)c1cccnc1 do in these assays?
LMNA splice mod: 1%; ALDH1A1 block: inconclusive; Luc counter: -3%; HPGD block: -18%; PNC assembly inh: 38

How did CCn1nnnc1SCC(=O)Nc1ccc(OCc2ccccc2)cc1 do in these assays?
LMNA splice mod: -7%; ALDH1A1 block: inconclusive; Luc counter: -3%; HPGD block: -9%; PNC assembly inh: -27

What do the screens show for `COc1cccc(C(c2sc3nc(-c4ccco4)nn3c2O)N2CCC3(CC2)OCCO3)c1` (stereo not given)?
LMNA splice mod: 6%[46 µM]

Results for CCOc1ccccc1C(=O)N1CCN(CCc2ccccn2)CC1 ?
LMNA splice mod: 0%[46 µM]

What do the screens show for `O=C(CN1C(=O)C2CCCCC2C1=O)OCn1nnc2ccccc2c1=O` (stereo not given)?
LMNA splice mod: -19%[46 µM]; ALDH1A1 block: inconclusive; Luc counter: 0%

How did Cc1onc(-c2c(F)cccc2Cl)c1C(=O)Nc1ccc(S(=O)(=O)Nc2ncccn2)cc1 do in these assays?
LMNA splice mod: -4%; ALDH1A1 block: 2%; Luc counter: 2%; HPGD block: -11%; PNC assembly inh: -123*

Results for C(=N\n1c2ccccc2c2ccccc21)/c1ccccc1 ?
LMNA splice mod: -8%; ALDH1A1 block: 1%; Luc counter: 1%; HPGD block: -19%; PNC assembly inh: 5

Results for CCNc1ncc2nc(-c3cccs3)c(=O)n(Cc3ccc(F)cc3)c2n1 ?
LMNA splice mod: -9%; ALDH1A1 block: inconclusive

Results for CCOC(=O)C1=C(c2ccccc2)NC(=S)NC1C (stereo not given) ?
LMNA splice mod: 7%; ALDH1A1 block: 2µM*; Luc counter: -1%; HPGD block: -8%; PNC assembly inh: inconclusive

How did COc1cc(SC)ccc1C(=O)OCC(=O)NC1CCCCC1 do in these assays?
LMNA splice mod: 18%[46 µM]; ALDH1A1 block: -9%; Luc counter: 0%

Results for Cc1nc(N2CCC(C)CC2)c2c(C)c(C(=O)O)sc2n1 ?
LMNA splice mod: 17%; ALDH1A1 block: -7%; Luc counter: -3%; HPGD block: 20µM*; PNC assembly inh: 11

What do the screens show for `O=C1CCc2cc(OCCCCc3nnnn3C3CCCCC3)ccc2N1`?
LMNA splice mod: inconclusive; ALDH1A1 block: 25µM*!; Luc counter: -1%; HPGD block: -28%; PNC assembly inh: inconclusive

What do the screens show for `COC(=O)N1C(c2ccccc2)=Cc2ccccc2C1CC(C)=O` (stereo not given)?
LMNA splice mod: -6%[9.22 µM]; ALDH1A1 block: -5%[13.5 µM]; Luc counter: -7%[7.66 µM]; HPGD block: -30%

How did COc1cccc(-n2cc(C(=O)NCc3ccccc3OC)c3ccccc3c2=O)c1 do in these assays?
LMNA splice mod: -2%[46 µM]

How did CCOc1ccc(-c2nnn(CC(=O)NCc3ccco3)n2)cc1OCC do in these assays?
LMNA splice mod: 1%; ALDH1A1 block: -1%; Luc counter: -3%; HPGD block: -8%; PNC assembly inh: -100*

Results for N#C/C(=C/c1ccc(F)cc1)C(N)=S ?
ALDH1A1 block: 25µM*; Luc counter: -2%

Results for Cc1ccc(NC2=C/C(=N/S(=O)(=O)c3cccs3)c3ccccc3C2=O)cc1 ?
LMNA splice mod: inconclusive; ALDH1A1 block: 12%; Luc counter: -27%; HPGD block: -3%; PNC assembly inh: -101*

What do the screens show for `CN1/C(=C\C(=O)Nc2ccc(Br)cc2)C(C)(C)c2ccccc21`?
LMNA splice mod: inconclusive; ALDH1A1 block: inconclusive; Luc counter: 0%; HPGD block: -6%; PNC assembly inh: -8

Results for O=C(O)CCSC1=NCCN1 ?
ALDH1A1 block: inconclusive; Luc counter: -4%[7.66 µM]; HPGD block: -3%

How did O=C(CCS(=O)(=O)Cc1ccccc1)N1CCN(c2ccc([N+](=O)[O-])cc2)CC1 do in these assays?
LMNA splice mod: -20%[46 µM]; ALDH1A1 block: 25µM*; Luc counter: 1%

Results for O=C(Cn1cc(S(=O)(=O)Cc2ccccc2)c2ccccc21)Nc1ccccc1 ?
LMNA splice mod: inconclusive; ALDH1A1 block: inconclusive; Luc counter: -3%; HPGD block: -14%; PNC assembly inh: -82*

How did COC(=O)C1CCN(C(=O)/C=C/c2ccccc2)CC1 do in these assays?
LMNA splice mod: -2%; ALDH1A1 block: -5%; Luc counter: -1%; HPGD block: -3%; PNC assembly inh: -114*

Results for CCCc1nc(S(=O)(=O)Cc2ccc(Cl)cc2Cl)n[nH]1 ?
LMNA splice mod: -9%; ALDH1A1 block: -4%; PNC assembly inh: -116*

Results for O=C(NCCc1ccccc1Cl)c1sc2ncccc2c1-n1cccc1 ?
LMNA splice mod: -1%[46 µM]

Source: PubChem BioAssay
